Results on 15 molecules are retold here after PubChem BioAssay (NCI).

Experiment [1] can be described thus: NCI Yeast Anticancer Drug Screen. Data for the rad50 strain (AID 155).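 Further: 0% = growth of vehicle-only cultures of the same strain.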 The following applies: S. cerevisiae rad50 strain growth inhibition, hits give high values. In short, it runs like this: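 Growth of the mutant yeast was measured after compound exposure and referenced to vehicle-treated cultures.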
The nature of experiment [2]: NCI Yeast Anticancer Drug Screen. Data for the mec2-1 strain (AID 157). The following applies: S. cerevisiae mec2-1 strain, hits give high values. In short, it runs like this:
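Readout is yeast growth inhibition, normalised to vehicle-treated controls, in the mec2-1 strain exposed to compound.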

A short description of experiment [3]: NCI Yeast Anticancer Drug Screen. Data for the sgs1 mgt1 strain (AID 161).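 Further: 0% = growth of cultures given vehicle only.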 The settings on record: S. cerevisiae sgs1 mgt1 strain, hits give high values. In short, it runs like this: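 Yeast cells carrying a defined DNA-repair defect were exposed to test compounds. Growth inhibition was measured relative to vehicle-treated controls.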
The nature of experiment [4]: NCI Yeast Anticancer Drug Screen. Data for the cln2 rad14 strain (AID 165).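 Further: 0% = growth equal to vehicle treated cultures.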 The settings on record: S. cerevisiae cln2 rad14 strain, hits give high values. The essentials:
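Relative to vehicle controls, growth inhibition of compound-treated cln2 rad14 yeast was recorded.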

Experiment [5] is described as follows: NCI Yeast Anticancer Drug Screen. Data for the bub3 strain (AID 167). The following applies: S. cerevisiae bub3 mutant strain, hits give high values. In short, it runs like this:
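Whole-cell yeast assay. The mutant strain was incubated with compounds, and growth inhibition was determined by comparison with vehicle-treated cells.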

Experiment [6] can be described thus: NCI Yeast Anticancer Drug Screen. Data for the mlh1 rad18 strain (AID 175). The settings on record: S. cerevisiae mlh1 rad18 strain growth inhibition, hits give high values. The essentials:
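Test agents were incubated with a yeast strain of defined genotype (DNA damage repair defect). Inhibition of growth was derived by comparison with vehicle-exposed cultures.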

The mark [7] stands for this setting: at 5.0 µM (retest, dose inferred, filed as 0.5).
Where [8] appears, read: at 50.0 µM (retest, dose inferred, filed as 5.0).

Where “and” joins values, the source holds several entries; their conditions need not be identical. Equal entries are not always repeated. About 79,000 compounds went through this panel and 15% of them were active in at least one assay; those are over-represented in the sample as a whole. Unmarked numbers belong to inactive results. Calls of active or inactive are those of the source. No stated cut-off is given here; in the data, active means growth inhibition above about 70%; inactive means the rest.

As for `CCCCN(CCCC)C(=O)C(C)OC(C)=O` (stereo not drawn), the growth inhibition in experiment [1] (setting [7]) is 0%; in experiment [1] (setting [8]) it was 25%; in experiment [2] (setting [7]), -4%; in experiment [2] (setting [8]) it was 0%; in experiment [3] (setting [7]) it was -3%; in experiment [3] (setting [8]), 6%. The growth inhibition in experiment [4] (setting [7]) is 10%; in experiment [4] (setting [8]), 1%; in experiment [5] (setting [7]), -2%; in experiment [5] (setting [8]) it was -8%; in experiment [6] (setting [7]) it was -38%; in experiment [6] (setting [8]) it was 8%.

As to `N#C/C(=N\O)C(N)=O`, the growth inhibition was 19% in experiment [1] (setting [7]); 87% (active) in experiment [1] (setting [8]); -3% in experiment [2] (setting [7]); 93% (active) in experiment [2] (setting [8]); 2% in experiment [3] (setting [7]); 83% (active) in experiment [3] (setting [8]). The growth inhibition in experiment [4] (setting [7]) was -1%; in experiment [4] (setting [8]), 75% (active); in experiment [5] (setting [7]), 3%; in experiment [5] (setting [8]), 86% (active); in experiment [6] (setting [7]) it was 26%; in experiment [6] (setting [8]) it was 86% (active).

Consider `CC(=O)Oc1c(Br)cc(Br)cc1C(OC(C)=O)OC(C)=O`, for which the growth inhibition in experiment [1] (setting [7]) was 20%; in experiment [1] (setting [8]), 96% (active); in experiment [2] (setting [7]) it was 8%; in experiment [2] (setting [8]) it was 87% (active); in experiment [3] (setting [7]), 19%; in experiment [3] (setting [8]), 99% (active). Also, the growth inhibition in experiment [4] (setting [7]) was 3%; in experiment [4] (setting [8]), 52%; in experiment [5] (setting [7]) it was 6%; in experiment [5] (setting [8]) it was 99% (active); in experiment [6] (setting [7]), -5%; in experiment [6] (setting [8]) it was 93% (active).

As for `CC(C)(C)C(=O)CC(c1ccccc1)c1ccccc1`, the growth inhibition in experiment [1] (setting [7]) was 11%; in experiment [1] (setting [8]), 20%; in experiment [2] (setting [7]), -1%; in experiment [2] (setting [8]) it was 3%; in experiment [3] (setting [7]), 5%; in experiment [3] (setting [8]), 30%. Besides, the growth inhibition was 12% in experiment [4] (setting [7]); 0% in experiment [4] (setting [8]); 10% in experiment [5] (setting [7]); 22% in experiment [5] (setting [8]); -13% in experiment [6] (setting [7]); 9% in experiment [6] (setting [8]).

As to `COc1ccc(C(N)=O)cc1`, the growth inhibition was 14% in experiment [1] (setting [7]); 2% in experiment [1] (setting [8]); -3% in experiment [2] (setting [7]); 0% in experiment [2] (setting [8]); -5% in experiment [3] (setting [7]); 3% in experiment [3] (setting [8]). In addition, the growth inhibition in experiment [4] (setting [7]) is -3%; in experiment [4] (setting [8]), -11%; in experiment [5] (setting [7]), -6%; in experiment [5] (setting [8]) it was -5%; in experiment [6] (setting [7]), 16%; in experiment [6] (setting [8]) it was 24%.

Regarding `CC(=O)Nc1ccc(/C=N/NC(=S)NCC(C)C)cc1`, the growth inhibition in experiment [1] (setting [7]) is 4%; in experiment [1] (setting [8]), 10%; in experiment [2] (setting [7]), 2%; in experiment [2] (setting [8]), 3%; in experiment [3] (setting [7]), -1%; in experiment [3] (setting [8]) it was 7%. The growth inhibition in experiment [4] (setting [7]) was 11%; in experiment [4] (setting [8]), -8%; in experiment [5] (setting [7]), 5%; in experiment [5] (setting [8]) it was 9%; in experiment [6] (setting [7]), -1%; in experiment [6] (setting [8]), -4%.

Turning to `CN(C)c1ccc(SC#N)cc1`, the growth inhibition in experiment [1] (setting [7]) is -4%; in experiment [1] (setting [8]), 92% (active); in experiment [2] (setting [7]), 2%; in experiment [2] (setting [8]) it was 85% (active); in experiment [3] (setting [7]) it was -2%; in experiment [3] (setting [8]), 86% (active). Moreover, the growth inhibition in experiment [4] (setting [7]) was 3%; in experiment [4] (setting [8]), 51%; in experiment [5] (setting [7]), 16%; in experiment [5] (setting [8]), 95% (active); in experiment [6] (setting [7]) it was -20%; in experiment [6] (setting [8]) it was 87% (active).

For `COCc1c(C#N)c(Cl)nc(C)c1[N+](=O)[O-]`, the growth inhibition was 14% in experiment [1] (setting [7]); 76% (active) in experiment [1] (setting [8]); 7% in experiment [2] (setting [7]); 90% (active) in experiment [2] (setting [8]); 14% in experiment [3] (setting [7]); 94% (active) in experiment [3] (setting [8]). Moreover, the growth inhibition in experiment [4] (setting [7]) is 2%; in experiment [4] (setting [8]) it was 94% (active); in experiment [5] (setting [7]), 8%; in experiment [5] (setting [8]), 97% (active); in experiment [6] (setting [7]), 0%; in experiment [6] (setting [8]), 94% (active).

Turning to `COc1ccc(N=NC(C#N)C#N)cc1`, the growth inhibition in experiment [1] (setting [7]) was 32%; in experiment [1] (setting [8]), 95% (active); in experiment [2] (setting [7]), 6%; in experiment [2] (setting [8]) it was 97% (active); in experiment [3] (setting [7]), 24%; in experiment [3] (setting [8]), 98% (active). For the same molecule, the growth inhibition is 2% in experiment [4] (setting [7]); 96% (active) in experiment [4] (setting [8]); 1% in experiment [5] (setting [7]); 98% (active) in experiment [5] (setting [8]); -10% in experiment [6] (setting [7]); 96% (active) in experiment [6] (setting [8]).

For the molecule `Cc1cccc(N=NC(C#N)C#N)c1`, the growth inhibition was 30% in experiment [1] (setting [7]); 95% (active) in experiment [1] (setting [8]); 10% in experiment [2] (setting [7]); 96% (active) in experiment [2] (setting [8]); 24% in experiment [3] (setting [7]); 95% (active) in experiment [3] (setting [8]). Also, the growth inhibition was -7% in experiment [4] (setting [7]); 86% (active) in experiment [4] (setting [8]); 1% in experiment [5] (setting [7]); 94% (active) in experiment [5] (setting [8]); -9% in experiment [6] (setting [7]); 95% (active) in experiment [6] (setting [8]).

For `CCOC(=O)C(=O)Cc1cnc2ccccc2n1`, the growth inhibition in experiment [1] (at 50.0 µM) was 1.95% and 3.05%; in experiment [2] (at 50.0 µM), 7.55% and -4.8%; in experiment [3] (at 50.0 µM), -18.8% and -8.3%; in experiment [4] (at 50.0 µM), 3.6% and 10.7%; in experiment [5] (at 50.0 µM), -1.2% and 7.2%; in experiment [6] (at 50.0 µM), 16.2% and -5.05%.

As for `O=[N+]([O-])/C=C/c1cccs1`, the growth inhibition was 95% (active) in experiment [1] (setting [7]); 98% (active) in experiment [1] (setting [8]); 33% in experiment [2] (setting [7]); 99% (active) in experiment [2] (setting [8]); 69% in experiment [3] (setting [7]); 100% (active) in experiment [3] (setting [8]). The growth inhibition in experiment [4] (setting [7]) was 16%; in experiment [4] (setting [8]) it was 99% (active); in experiment [5] (setting [7]) it was 48%; in experiment [5] (setting [8]), 100% (active); in experiment [6] (setting [7]), 4%; in experiment [6] (setting [8]), 98% (active).

`COC1OC(COC(=O)NCCCCC(=O)C(F)(F)C(F)(F)C(F)(F)C(F)(F)C(F)(F)C(F)(F)C(F)(F)F)C(O)C(O)C1O` (stereo not drawn): the growth inhibition is -34.9% and -29.9% in experiment [1] (at 50.0 µM); -22.2% and -30.1% in experiment [2] (at 50.0 µM); -10% and -11.4% in experiment [3] (at 50.0 µM); -2.5% and -8.2% in experiment [4] (at 50.0 µM); -18.4% and -26.4% in experiment [5] (at 50.0 µM).

On to `CC(=O)O[C@H]1C(=O)[C@@]2(C)C(C(OC(=O)c3ccccc3)[C@]3(O)CC(OC(=O)[C@H](OC(=O)CCC(=O)O)C(NC(=O)c4ccccc4)c4ccccc4)C(C)=C1C3(C)C)C1(OC(C)=O)COC1C[C@@H]2O` (stereo partly drawn), for which the growth inhibition in experiment [1] (at 50.0 µM) was 12.9% and 26.6%; in experiment [2] (at 50.0 µM) it was 10.1% and 18.2%; in experiment [3] (at 50.0 µM), -19.2% and -19.7%; in experiment [4] (at 50.0 µM) it was -15.8% and -13.2%; in experiment [5] (at 50.0 µM), -6.95% and -15.3%.

For `CCSC(SCC)C(OC(C)=O)C(OC(C)=O)C(COC(C)=O)OC(C)=O` (stereo not drawn), the growth inhibition in experiment [1] (at 50.0 µM) is -2.1% and -16.1%; in experiment [2] (at 50.0 µM), -2.3% and -2.8%; in experiment [3] (at 50.0 µM), 8.1% and 4.4%; in experiment [4] (at 50.0 µM), -40% and -18.2%; in experiment [5] (at 50.0 µM), -7.25% and -3.55%.
